96 compounds from PubChem BioAssay AID1851 (National Center for Advancing Translational Sciences (NCATS), 2009) can be followed below.

Structures are written as SMILES. Out of some 16,000 compounds screened, about 5,100 (32%) were called active. Not shown: some 25% with an inconclusive outcome. The list shows a part of the results. A number with no mark means an inactive call. The call rests on the fitted dose curve; in most records, active means well fitted curve in the direction sought with a large enough effect; inconclusive means small, poorly fitted or top-dose-only effect, or effect the other way; inactive means no such curve, though single readings can be large or run the other way.
On the % scale 0 is the no-effect control and ±100 the full control effect.

The target in this assay is Cytochrome P450 3A4 (Homo sapiens) (UniProt P08684). Nature of the assay: Cytochrome panel assay with activity outcomes. As to conditions: recombinant CYP, pro-luciferin dealkylation, luminescence, p450-cyp3a4; series mostly up to 57.1 µM; activity, negative = inhibition: at the top concentration.
Sequence of Cytochrome P450 3A4 (Homo sapiens) (P08684 whole entry, looked up): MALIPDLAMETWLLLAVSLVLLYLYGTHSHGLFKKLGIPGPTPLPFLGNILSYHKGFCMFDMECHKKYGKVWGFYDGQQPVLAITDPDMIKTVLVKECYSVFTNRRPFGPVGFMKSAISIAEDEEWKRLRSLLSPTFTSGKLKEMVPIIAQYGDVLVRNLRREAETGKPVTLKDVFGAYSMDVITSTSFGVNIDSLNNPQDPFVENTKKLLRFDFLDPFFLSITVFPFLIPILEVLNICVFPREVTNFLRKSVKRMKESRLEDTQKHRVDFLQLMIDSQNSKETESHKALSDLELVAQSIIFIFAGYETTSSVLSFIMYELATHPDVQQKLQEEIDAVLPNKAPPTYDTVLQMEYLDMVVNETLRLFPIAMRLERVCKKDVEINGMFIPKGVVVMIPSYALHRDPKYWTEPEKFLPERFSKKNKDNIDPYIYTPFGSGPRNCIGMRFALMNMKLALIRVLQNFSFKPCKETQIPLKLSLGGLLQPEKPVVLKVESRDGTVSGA
Take `C[C@@H]1/C=C\CC(=O)OC[C@H](C)C(=O)N[C@@H](C)C(=O)OC1`: the “activity, negative = inhibition” value was -13.1% [at 11.4 µM]. The same measure, in the same setting: to `COC(=O)N1CCC2(CCCN(c3ccccn3)C2)CC1` belongs -21.1%. One may read the AC50 as the concentration at which the activity in the assay is half-maximal. Turning to `CCN(CC)S(=O)(=O)c1ccc(C(=O)Nc2ncn(Cc3ccccc3)n2)cc1`, the “activity, negative = inhibition” value was -5.91%.

Take `CCNc1ncc2nc(-c3ccc(Cl)cc3)c(=O)n(C)c2n1`: the “activity, negative = inhibition” value was -10.1%.

Turning to `CCCCCCOC(=O)C(C#N)c1nc2ccccc2nc1N1CCN(CC)CC1` (stereo unspecified), the AC50 is 28.2 µM (active).

For the compound `Cc1ccc(-n2[nH]c(C)c(C=Nc3ccc4[nH]c(=O)[nH]c4c3)c2=O)cc1C`, the AC50 is 14.1 µM (active). In the case of `Cc1csc(NC(=O)CCNS(=O)(=O)c2ccc3c(c2)c(=O)n(C)c(=O)n3C)n1`, the AC50 was 7.94 µM (active).

Regarding `O=C(COc1ccc2ccccc2c1Br)NNC(=O)Nc1ccccc1`, the AC50 was 14.1 µM (active).

Regarding `CC1CCN(CC[S-])CC1.O.O.[Cl][Pt]`, the activity, negative = inhibition is -1.49% [at 11.4 µM]. Turning to `O=C1c2ccccc2C(=O)N1CC1CCCO1` (stereo unspecified), the “activity, negative = inhibition” value is -1.63%. For the compound `CCn1c2ccccc2c2cc(/C=N/n3cn[nH]c3=S)ccc21`, the AC50 was 7.08 µM (active). Consider `Cc1ccc(C(=O)N/N=C/c2cc(C)n(-c3ccc(Br)cc3)c2C)cc1[N+](=O)[O-]`, for which the “activity, negative = inhibition” value is 23.5%. The same measure, in the same setting: to `CCOC(=O)Nc1ccc(C(=O)Oc2ccccc2)c(O)c1` belongs -6.59%; to `COc1ccc(OC[C@@H](CO)OC)cc1`, -12.9% [at 11.4 µM]. Take `COc1ccc(NC2=NCC(=O)N2Cc2cccs2)cc1`: the AC50 is 14.1 µM (active). Consider `CCC(C(=O)c1ccccc1)N(C(=O)c1ccccc1Cl)N1C(=O)C2C3C=CC(C3)C2C1=O` (stereo unspecified), for which the concentration at half-maximal activity (AC50) was 0.891 µM (active). Take `Clc1ccc(CSc2ncnc3c2ncn3[C@@H]2CCCCO2)cc1`: the activity, negative = inhibition is 11.8% [at 11.4 µM]. With `CS(=O)(=O)Nc1cccc(-c2nc(NCCN3CCOCC3)c3ccccc3n2)c1`, the AC50 was 15.8 µM (active).

`Cc1ccnn2cc3c(=O)n(C)c(=O)n(C)c3c12`: the “activity, negative = inhibition” value was -5.05%. Take `Cc1cnc(CNc2cc(-c3ccc(C(=O)N(C)C)cc3)ncn2)cn1`: the “activity, negative = inhibition” value was -19%. With `O=C(CN1C(=O)C2C3C=CC(C3)C2C1=O)Nc1ccc(C(=O)O)cc1` (stereo unspecified), the “activity, negative = inhibition” value was -10.2%. In the case of `Clc1cccc(Oc2cnc3ccccc3n2)c1`, the “activity, negative = inhibition” value is 25.7%.

For `O=C(CN(c1ccccc1)S(=O)(=O)c1ccccc1)NCCSCc1ccco1`, the AC50 is 14.1 µM (active). `Cc1noc(C)c1COc1cccc(C(=O)OCC(=O)N2CC(=O)Nc3ccccc32)c1`: the AC50 is 4.47 µM (active). As to `CN1CC[C@@]2(CCCN(C(=O)c3cccc(F)c3)C2)C1`, the “activity, negative = inhibition” value is -27.3%. For `COCCNC(=O)[C@H](C)[C@H]1C[C@]1(C)[C@H](NC(=O)OCc1ccccc1)c1ccccc1`, the AC50 was 3.16 µM (active).

Regarding `CN(C)c1ccc(/C=C2/C(=O)Nc3ccccc32)cc1`, the AC50 was 10 µM (active). For `CCOC(=O)c1ccc(NC(=O)C2(c3ccc(OC)cc3)CCOCC2)cc1`, the activity, negative = inhibition is -2.41% [at 2.29 µM]. `CCOC(=O)N1CCN(C(=O)c2ccc(NC(C)=O)cc2)CC1`: the activity, negative = inhibition was -1.46% [at 2.29 µM]. Take `Cn1c(=O)c2[nH]c(COCc3nc4c([nH]3)c(=O)n(C)c(=O)n4C)nc2n(C)c1=O`: the “activity, negative = inhibition” value is -0.524% [at 11.4 µM].

Turning to `CCSc1nnc(-c2ccc(Cl)cc2)c2ccccc12`, the “activity, negative = inhibition” value is 15.9% [at 2.29 µM]. For `O=C(O)CNC(=O)[C@@H](CS)Cc1ccccc1`, the “activity, negative = inhibition” value is 0.949%. As to `Nc1cc(-c2nn[nH]n2)ccc1F`, the “activity, negative = inhibition” value is -28.5%.

Regarding `FC(F)(F)c1nc(-c2ccncc2)ncc1-c1nnnn1-c1ccccc1`, the AC50 is 5.62 µM (active).

Take `Cc1nn(Cc2ccc([N+](=O)[O-])cc2)c(=O)n1-c1cccc(F)c1`: the “activity, negative = inhibition” value is 4.03%. Still for that read-out and setting: with `O=C(NCCN1CCOCC1)c1ccc2ccccc2c1` the figure was -4.73%. As to `CCOC(=O)c1c(-c2ccccc2)nc2ccc(Cl)cn12`, the “activity, negative = inhibition” value was -22.1%. In the case of `Cc1noc(C)c1C(=O)N1CCC[C@@]2(CCN(C(=O)Nc3ccccc3)C2)C1`, the AC50 is 15.8 µM (active).

As to `COC(=O)CSc1cc(C(F)(F)F)nc(-c2ccccn2)n1`, the “activity, negative = inhibition” value is 18.3%.

On to `Cn1cc(C(=O)c2ccc(Cl)cc2Cl)cc1C(=O)O`, for which the “activity, negative = inhibition” value was 24.4%. For `COC(=O)C/C=C\[C@@H](C)[C@@H](/C=N\OC[C@@H](O)COCc1ccco1)OC`, the activity, negative = inhibition was -28.9% [at 11.4 µM]. Same read-out and setting: with `COc1cccc(OC)c1OCCCCN1CCCC1` the figure was -8.41%; with `COC(=O)C/C=C\[C@@H](C)[C@@H](/C=N\O[C@@H](C)c1cc(-c2c(C)cc(C)cc2C)no1)OC`, -76.7% [at 11.4 µM]. For `Cc1ccc(S(=O)(=O)NCCn2c(C)cc3ccccc32)cc1`, the AC50 is 5.01 µM (active).

As to `CC(=NCC(=O)O)c1ccccc1`, the “activity, negative = inhibition” value is -4.83% [at 11.4 µM].

As to `Cc1noc(C)c1-c1nc(NCCN2CCOCC2)c2ccccc2n1`, the AC50 is 12.6 µM (active). As for `Cn1c(SCc2nnc(-c3ccc(F)cc3)o2)nnc1C1COc2ccccc2O1` (stereo unspecified), the AC50 was 14.1 µM (active). Regarding `CC(C)Nc1nc(Oc2ccc(Cl)cc2)cc(C(F)(F)F)n1`, the “activity, negative = inhibition” value was -8%. The same measure, in the same setting: to `NCCCCCCCCCCN` belongs 3.58%. In the case of `Cc1noc(C)c1-c1cncnc1NCc1ccccc1`, the concentration at half-maximal activity (AC50) is 2 µM (active). `COc1cc(OC)cc(C(=O)NCC(=O)OC2CCOC2=O)c1` (stereo unspecified): the AC50 was 25.1 µM (active). Same read-out and setting: to `Cc1cccc(C)c1NC(=O)CSc1nc(C)c(CC(=O)c2ccc(Br)cc2)c(C)c1C#N` belongs 5.01 µM (active); to `CC1(C)CC(=O)C2=C(C1)N(Cc1cccnc1)C(=O)C2(NC(=O)c1cccnc1)C(F)(F)F` (stereo unspecified), 12.6 µM (active). As for `Cc1noc(C)c1-c1nccc(NCc2cccnc2)n1`, the AC50 was 3.98 µM (active). As for `O=C1c2ccccc2N[C@H](c2cc(Cl)cc(Cl)c2O)N1CCc1ccccn1`, the AC50 is 0.794 µM (active). Regarding `CN1CCN(CCCBr)CC1`, the activity, negative = inhibition is 9.1% [at 11.4 µM]. On to `COC(=O)[C@@]1(Cc2ccc(F)cc2)[C@H]2c3cc(C(=O)N4CCCC4)n(Cc4ccc(Cl)c(C(F)(F)F)c4)c3C[C@H]2CN1C(=O)c1ccccc1`, for which the AC50 is 2.51 µM (active). Take `COC(=O)[C@@]1(Cc2ccc(F)cc2)[C@H]2c3cc(C(=O)N4CCCC4)n(CCCNc4ncc(C(F)(F)F)cc4Cl)c3C[C@H]2CN1C(=O)c1ccccc1`: the AC50 is 2.51 µM (active). As to `COc1ccccc1-c1ccc2ncnc(NCc3ccccc3)c2c1`, the AC50 is 12.6 µM (active). For the compound `COCC(=O)N1CCC2(CCCN(C(=O)Nc3ccccc3)C2)CC1`, the “activity, negative = inhibition” value is -18.9%.

As to `COc1ncc2nc(-c3cccs3)c(=O)n(CCC#N)c2n1`, the AC50 was 10 µM (active). Take `Cn1c(C(=O)O)c(CC(=O)NCC2COc3ccccc3O2)c2ccccc21` (stereo unspecified): the activity, negative = inhibition is -8.31% [at 11.4 µM]. Same read-out and setting: to `CCCCOc1ccccc1N` belongs -7.64%. For `COc1ccc(C(=O)N2CCC[C@@]3(CCN(Cc4ccccc4)C3)C2)cc1`, the AC50 was 10 µM (active). `O=C(NNC(=O)c1ccncc1)c1ccncc1`: the activity, negative = inhibition was -9.5% [at 11.4 µM]. On the same count and under the same terms, with `N[C@H](C(=O)O)c1ccc(C(=O)O)cc1` the figure was -13.3%; with `COc1ccccc1NC(=O)CN1CCN(c2ccccc2F)CC1`, -29.9%. Take `Cc1cc2nc3c(=O)[nH]c(=O)nc-3n(CC(O)C(O)C(O)CO)c2cc1C` (stereo unspecified): the activity, negative = inhibition is -18.2% [at 25.6 µM]. Still for that read-out and setting: to `CN(C)CCNc1nc2c(c(=O)n(C)c(=O)n2C)n1C` belongs -5.65% [at 11.4 µM].

Consider `CCCn1nnc(NC(=O)c2ccc(-c3cccc(Cl)c3)o2)n1`, for which the AC50 is 28.2 µM (active).

In the case of `CCNc1ncc2nc(C)c(=O)n(C)c2n1`, the “activity, negative = inhibition” value is -19.3%. As to `C[C@@H](C(=O)Nc1ccc2ccccc2c1)[C@@H]1C[C@@]1(C)[C@@H](N)c1ccccc1`, the AC50 is 7.94 µM (active).

`CCCC[C@@H]1C[C@H]1C(NC(=O)c1ccco1)c1ccc(Cl)cc1` (stereo partly specified): the AC50 was 7.94 µM (active). Still for that read-out and setting: to `Cc1ccc(C)c(NC(=O)Cn2nnc(C(=O)Nc3c(C)cccc3C)c2N)c1` belongs 12.6 µM (active).

With `O=C(c1ccccc1)c1nc2ccccc2n(CCCn2c(=O)c(C(=O)c3ccccc3)nc3ccccc32)c1=O`, the AC50 is 1.41 µM (active). For the compound `O=C(Cc1ccc2c(c1)CCCC2)Nc1ccccc1Br`, the AC50 result was “inactive”. `Cc1ccc(C(=O)O/N=C/c2c(Cl)n(C)c3ccccc23)cc1`: the “activity, negative = inhibition” value is -15.1%.

With `CO/N=C(\C)CCN1CCCc2nc(C)c(C)cc21`, the activity, negative = inhibition is -26.4% [at 11.4 µM]. Still for that read-out and setting: to `CCCC(c1cc(C(C)(C)C)c(O)cc1C)c1cc(C(C)(C)C)c(O)cc1C` belongs 5.69% [at 11.4 µM]; to `Cc1nc(C(=O)Nc2cccc(Cl)c2Cl)nn1-c1cc(OC(C)C)c(Cl)cc1Cl`, -26.4%. Consider `CCOC(=O)c1c(C)[nH]c(C(=O)OCC(=O)NC2CCS(=O)(=O)C2)c1C` (stereo unspecified), for which the “activity, negative = inhibition” value was -4.72%. Take `CN(Cc1ccco1)C(=O)C1CCC(=O)N1Cc1ccc(F)cc1` (stereo unspecified): the “activity, negative = inhibition” value is -13.7%. Same read-out and setting: with `CCOc1c2ccc(C(=O)NCCCCc3ccccc3)cc2nn1CC` the figure was 18.3% [at 2.29 µM]. For `O=C(CSc1nnc(COc2ccccc2)n1-c1ccccc1)c1ccccc1`, the AC50 was 14.1 µM (active).

Regarding `Cc1nc2cnc(N3CCN(C)CC3)nc2n(C)c1=O`, the “activity, negative = inhibition” value is -13.9%. With `CCOC(=O)c1ccc(NC(=O)Nc2ccc3c4c(cccc24)C(=O)N3CC)cc1`, the “activity, negative = inhibition” value is -0.607%. With `COc1ccc(OCC(=O)NNC(=O)c2ccc(-c3ccccc3)cc2)cc1`, the “activity, negative = inhibition” value was -12.2%.

Regarding `Cc1cccc(CNc2nc(-c3ccccc3CN(C)C)nc3ccccc23)c1`, the AC50 was 10 µM (active). For the compound `C[C@H]1C2=C3C(CC[C@H]4C(OCc5ccc(F)cc5C(F)(F)F)OC[C@](C)([C@@H]34)N(C(=O)OC(C)(C)C)C2)C(CO)C1CO` (stereo partly specified), the AC50 is 15.8 µM (active).

Regarding `Clc1ccc2c(NCCNc3ccnc4cc(Cl)ccc34)ccnc2c1`, the “activity, negative = inhibition” value is 4.32% [at 11.4 µM]. Regarding `COC(=O)[C@@]1(Cc2ccc(F)cc2)[C@H]2c3cc(C(=O)N4CCCC4)n(Cc4ccc(OC(F)(F)F)cc4)c3C[C@H]2CN1C(=O)c1ccccc1`, the AC50 was 2.51 µM (active). As for `C/C(CC(=O)NCCCN1CCOCC1)=N\NC(=O)COc1ccc(Cl)cc1`, the AC50 is 15.8 µM (active). `Cc1ccccc1NC(=O)C(C)c1cccc(C(=O)c2ccccc2)c1` (stereo unspecified): the AC50 is 7.94 µM (active).

Regarding `Cc1ccc(C)c(S(=O)(=O)NC(C)C(=O)Nc2ccc(-c3nc4ccccc4s3)cc2)c1` (stereo unspecified), the AC50 was 3.55 µM (active). Regarding `COc1ccc2cc(C(=O)Nc3ccc(F)cc3)sc(=O)c2c1OC`, the activity, negative = inhibition was -4.97% [at 2.29 µM]. Regarding `O=c1[nH]c2cc(Cl)ccc2c(O)c1-c1cccc(Oc2ccccc2)c1`, the “activity, negative = inhibition” value is -19.3%.
